Here are results for eight sequences from article PMC8384837, “Expanding the binding specificity for RNA recognition by a PUF domain”.

Assay in all cases: yeast three-hybrid, YBZ-1, SC-Leu-His + 0.5 mM 3-AT, 4 days
Details in all cases: tags: N-Gal4 AD-HA kept; label: inside an RPR1-promoter hybrid RNA with tandem MS2 sites; ssRNA

One test addresses PUM1 PUF domain R1-NCS (Homo sapiens, UniProt Q14671 828-1176, S863N;R864C;Q867S). In outline: (§1)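 Pumilio-1 PUF domain libraries, randomized (NNK) at the three base-contacting residues of each repeat, were co-expressed with matching RNA elements from a centromeric plasmid in strain YBZ-1 (LexA–MS2 coat fusion, HIS3 reporter). Transformants were plated on SC-Leu (input) and SC-Leu-His + 0.5 mM 3-AT (selection) for four days, and repeat regions were PCR-amplified and Illumina-sequenced. The interaction score is the log2 change in variant frequency from input to selection, with pseudocount 1 where absent.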

The target of another test is PUM1 PUF domain R1-CRR (Homo sapiens, UniProt Q14671 828-1176, S863C;Q867R). The procedure, abridged:
as §1

The target of the next test is PUM1 PUF domain R8-QWF (Homo sapiens, UniProt Q14671 828-1176, N1122Q;Y1123W;Q1126F). In outline: as §1
The next test deals with PUM1 PUF domain R8-KFM (Homo sapiens, UniProt Q14671 828-1176, N1122K;Y1123F;Q1126M). In outline: as §1
Another test deals with PUM1 PUF domain R8-RFA (Homo sapiens, UniProt Q14671 828-1176, N1122R;Y1123F;Q1126A). In outline:
as §1

A further test has as its target PUM1 PUF domain R5-RSS (Homo sapiens, UniProt Q14671 828-1176, C1007R;R1008S;Q1011S). The procedure, abridged: as §1
A further test concerns the target PUM1 PUF domain R5-RGN (Homo sapiens, UniProt Q14671 828-1176, C1007R;R1008G;Q1011N). In outline:
as §1

The target in the next test is PUM1 PUF domain R3-LSS (Homo sapiens, UniProt Q14671 828-1176, C935L;R936S;Q939S). The procedure, abridged:
as §1

The target of another test is PUM1 PUF domain R3-TRV (Homo sapiens, UniProt Q14671 828-1176, C935T;Q939V). In outline:
as §1

In a further test the target is PUM1 PUF domain R3-QRI (Homo sapiens, UniProt Q14671 828-1176, C935Q;Q939I). In outline: as §1
Another test addresses PUM1 PUF domain R5-KNS (Homo sapiens, UniProt Q14671 828-1176, C1007K;R1008N;Q1011S). In outline:
as §1

In the next test the target is PUM1 PUF domain R5-CRR (Homo sapiens, UniProt Q14671 828-1176, Q1011R). The procedure, abridged:
as §1

A further test has as its target PUM1 PUF domain R4-TPA (Homo sapiens, UniProt Q14671 828-1176, N971T;H972P;Q975A). In outline: as §1
The next test addresses PUM1 PUF domain R4-SQS (Homo sapiens, UniProt Q14671 828-1176, N971S;H972Q;Q975S). The procedure, abridged: as §1
Another test deals with PUM1 PUF domain R4-QPC (Homo sapiens, UniProt Q14671 828-1176, N971Q;H972P;Q975C). The procedure, abridged: as §1

Sequence of PUM1 PUF domain R4-TPA (Q14671 828-1176 N971T/H972P/Q975A): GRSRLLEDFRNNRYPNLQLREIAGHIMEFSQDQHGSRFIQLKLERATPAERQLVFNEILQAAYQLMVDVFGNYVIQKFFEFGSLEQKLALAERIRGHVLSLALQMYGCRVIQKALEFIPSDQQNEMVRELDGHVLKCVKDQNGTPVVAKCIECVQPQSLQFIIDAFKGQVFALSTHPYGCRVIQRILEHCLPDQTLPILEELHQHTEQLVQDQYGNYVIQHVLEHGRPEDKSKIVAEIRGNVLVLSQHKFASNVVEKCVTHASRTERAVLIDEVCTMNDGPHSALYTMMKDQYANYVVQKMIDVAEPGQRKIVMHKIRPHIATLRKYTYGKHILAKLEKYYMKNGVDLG

In the case of “GGCUAGAACUAGUGGAUCCCCCGGCGCCCGGCGGCUCGAGCCCGGGUAAGUGUAAAUUGUCUGCAUGCCGCCGGGCGCCAUGCCUGCAGGUCGACUCUAGAAAACAUG”, the binding signal in the test with PUM1 PUF domain R1-NCS is 3.38 log2 enrichment (interaction score); in the test with PUM1 PUF domain R1-CRR, 0.67 log2 enrichment (interaction score).

Turning to “GGCUAGAACUAGUGGAUCCCCCGGCGCCCGGCGGCUCGAGCCCGGGUAAGCGUAAAUAGUCUGCAUGCCGCCGGGCGCCAUGCCUGCAGGUCGACUCUAGAAAACAUG”, the binding signal with PUM1 PUF domain R8-QWF is 2.87 log2 enrichment (interaction score); with PUM1 PUF domain R8-KFM it was 2.54 log2 enrichment (interaction score); in the test with PUM1 PUF domain R8-RFA, 5.73 log2 enrichment (interaction score).

On to “GGCUAGAACUAGUGGAUCCCCCGGCGCCCGGCGGCUCGAGCCCGGGUAAGUGUUAAUAGUCUGCAUGCCGCCGGGCGCCAUGCCUGCAGGUCGACUCUAGAAAACAUG”, for which the binding signal is 2.86 log2 enrichment (interaction score) in the test with PUM1 PUF domain R5-RSS and 2.27 log2 enrichment (interaction score) in the test with PUM1 PUF domain R5-RGN.

For the sequence “GGCUAGAACUAGUGGAUCCCCCGGCGCCCGGCGGCUCGAGCCCGGGUAAGUGUAAGUAGUCUGCAUGCCGCCGGGCGCCAUGCCUGCAGGUCGACUCUAGAAAACAUG”, the binding signal with PUM1 PUF domain R3-LSS is 5.06 log2 enrichment (interaction score); in the test with PUM1 PUF domain R3-TRV it was 1.18 log2 enrichment (interaction score); with PUM1 PUF domain R3-QRI, 3.99 log2 enrichment (interaction score).

On to “GGCUAGAACUAGUGGAUCCCCCGGCGCCCGGCGGCUCGAGCCCGGGUAAGUGUCAAUAGUCUGCAUGCCGCCGGGCGCCAUGCCUGCAGGUCGACUCUAGAAAACAUG”, for which the binding signal in the test with PUM1 PUF domain R5-KNS was 4.54 log2 enrichment (interaction score); with PUM1 PUF domain R5-CRR, 4.63 log2 enrichment (interaction score); in the test with PUM1 PUF domain R5-RSS, 2.89 log2 enrichment (interaction score).

As to “GGCUAGAACUAGUGGAUCCCCCGGCGCCCGGCGGCUCGAGCCCGGGUAAGUGUACAUAGUCUGCAUGCCGCCGGGCGCCAUGCCUGCAGGUCGACUCUAGAAAACAUG”, the binding signal in the test with PUM1 PUF domain R4-TPA was 3.56 log2 enrichment (interaction score).

With “GGCUAGAACUAGUGGAUCCCCCGGCGCCCGGCGGCUCGAGCCCGGGUAAGUGUAUAUAGUCUGCAUGCCGCCGGGCGCCAUGCCUGCAGGUCGACUCUAGAAAACAUG”, the binding signal is 4.12 log2 enrichment (interaction score) with PUM1 PUF domain R4-TPA, 0.2 log2 enrichment (interaction score) with PUM1 PUF domain R4-SQS and 2.52 log2 enrichment (interaction score) with PUM1 PUF domain R4-QPC.

On to “GGCUAGAACUAGUGGAUCCCCCGGCGCCCGGCGGCUCGAGCCCGGGUAAGUGUAAAUCGUCUGCAUGCCGCCGGGCGCCAUGCCUGCAGGUCGACUCUAGAAAACAUG”, for which, in the test with PUM1 PUF domain R1-CRR, the binding signal was 2.5 log2 enrichment (interaction score).
